Data taken from PubChem BioAssay.
Measured potencies and affinities stand elsewhere. The source made the active and inactive calls. The rule behind the calls is not given here.

test: cytotoxicity in OVCAR8 ovarian cancer cells, dose response, PAX8 project, cell-based, plate reader, dry powder samples (AID 743197); details: series mostly up to 35 µM; activity change, negative = cytotoxicity: at the top concentration

Compound | activity change, negative = cytotoxicity
C[C@H]1CCCCO[C@H](CN(C)Cc2ccc(Cl)c(Cl)c2)[C@@H](C)CN([C@@H](C)CO)C(=O)c2cc(NC(=O)Nc3ccc(F)cc3)ccc2O1 | -11.1% (inactive)
C[C@@H]1CN([C@@H](C)CO)C(=O)c2c(c3ccccc3n2C)-c2ccccc2CO[C@H]1CN(C)C(=O)Nc1ccc2c(c1)OCO2 | 13.3% (inactive)
C[C@@H]1CCCCO[C@H](CN(C)Cc2ccc(C(F)(F)F)cc2)[C@H](C)CN([C@@H](C)CO)C(=O)c2cc(NC(=O)Nc3ccc(F)cc3)ccc2O1 | -3.64% (inactive)
C[C@H](CO)N1C[C@H](C)[C@H](CN(C)S(=O)(=O)c2cccs2)OCCCC[C@H](C)Oc2ccc(NC(=O)NC3CCCCC3)cc2C1=O | 5.36% (inactive)
C[C@H]1CCCCO[C@@H](CN(C)S(=O)(=O)c2cccs2)[C@@H](C)CN([C@@H](C)CO)C(=O)c2cc(NC(=O)NC3CCCCC3)ccc2O1 | 16.5% (inactive)
C[C@@H]1CN([C@H](C)CO)C(=O)c2cc(NS(=O)(=O)c3ccc(F)cc3)ccc2O[C@@H]1CN(C)Cc1ccc(C(F)(F)F)cc1 | 2.61% (inactive)
C[C@@H]1CCCCO[C@H](CN(C)C(=O)Cc2ccccc2)[C@H](C)CN([C@@H](C)CO)C(=O)c2cc(NC(=O)Nc3ccc(C(F)(F)F)cc3)ccc2O1 | 24.8% (inactive)
C[C@H](CO)N1C[C@H](C)[C@@H](CN(C)C(=O)NC2CCCCC2)Oc2cc(C#Cc3ccc(F)cc3)ccc2S1(=O)=O | 9.1% (inactive)
C[C@@H]1CCCCO[C@H](CN(C)C)[C@H](C)CN([C@H](C)CO)C(=O)c2cc(NC(=O)Nc3cccc4ccccc34)ccc2O1 | 10.4% (inactive)
